From PubChem BioAssay AID624110 (Broad Institute, 2012)
Activity calls are given as the source filed them.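 Rule for the calls: active = signal falls with dose and the fitted half-maximal concentration is at most twice the highest valid tested dose; inconclusive = flat fit with a moderate signal drop, or unreliable fit; inactive = opposite effect, flat near zero, or potency past limit.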

Target: PglD acetyltransferase (Campylobacter jejuni) (UniProt O86157)
Test: PglD acetyltransferase inhibitors, dose response, biochemical, DTNB absorbance, Campylobacter jejuni, cherry-picked samples (AID 624110)
Settings: purified C. jejuni PglD, DTNB absorbance 412 nm; series mostly up to 19.5 µM

Sequence of PglD acetyltransferase (Campylobacter jejuni) (O86157 1-203): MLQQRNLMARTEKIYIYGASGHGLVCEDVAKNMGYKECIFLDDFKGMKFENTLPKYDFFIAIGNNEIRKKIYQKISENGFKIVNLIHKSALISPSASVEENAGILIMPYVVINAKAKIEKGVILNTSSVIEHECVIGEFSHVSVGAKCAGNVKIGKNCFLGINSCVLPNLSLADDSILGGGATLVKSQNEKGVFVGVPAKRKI

| Structure (SMILES) | outcome |
| --- | --- |
| CC(=O)N[C@H]1CC[C@H](CC(=O)NCc2ccc(Cl)cc2)O[C@H]1CO | inactive |
| COc1ccc(C#Cc2cnc3c(c2)C(=O)N([C@@H](C)CO)C[C@H](C)[C@H](CN(C)CC2CCCC2)O3)cc1 | inactive |
| C[C@@H]1CN([C@@H](C)CO)C(=O)c2cc(NC(=O)Nc3ccc(F)cc3)ccc2O[C@@H]1CN(C)CC1CCCCC1 | inactive |
| O=C(C[C@@H]1CC[C@@H]2[C@H](COC[C@@H](O)CN2Cc2ccc(F)cc2)O1)N1CCc2ccccc2C1 | inactive |
